The list is not random: actives were taken first. Their share in the collection is about 7.3%.
FLuc modulator: qHTS profiling assay for firefly luciferase inhibitor/activator using purifed enzyme and Km concentrations of substrates (counterscreen for miR-21 project); actives 6.9% (n = 360,000); Potency, µM (titrated, usually from 57.5 µM), without a hit: at the top dose activity change, negative = inhibition, usual class: inhibitors; Luciferin 4-monooxygenase (Photinus pyralis), P08659; purified FLuc, Km substrates, luminescence inhibition;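 note: plate controls were vehicle for no effect and reference inhibitor for full effect; nearly all actives have a fitted effect of over 55% in size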
Target sequence (P08659 whole entry, looked up): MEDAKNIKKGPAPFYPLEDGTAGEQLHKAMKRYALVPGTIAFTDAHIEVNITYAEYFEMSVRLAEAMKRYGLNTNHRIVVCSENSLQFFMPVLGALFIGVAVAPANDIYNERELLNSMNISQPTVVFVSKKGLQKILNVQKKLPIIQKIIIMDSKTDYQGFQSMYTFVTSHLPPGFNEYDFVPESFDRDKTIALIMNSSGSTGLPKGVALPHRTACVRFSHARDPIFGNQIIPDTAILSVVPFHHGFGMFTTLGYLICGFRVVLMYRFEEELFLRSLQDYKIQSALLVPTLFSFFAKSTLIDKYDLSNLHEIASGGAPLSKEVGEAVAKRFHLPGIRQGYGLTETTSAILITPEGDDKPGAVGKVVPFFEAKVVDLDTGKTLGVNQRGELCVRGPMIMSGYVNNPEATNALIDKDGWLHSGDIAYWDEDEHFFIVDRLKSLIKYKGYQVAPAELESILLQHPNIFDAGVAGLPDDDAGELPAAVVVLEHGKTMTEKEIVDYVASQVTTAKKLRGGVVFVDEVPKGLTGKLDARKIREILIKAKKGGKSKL
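Purified P. pyralis luciferase (10nM final) with 10uM D-luciferin and 10uM ATP (Km levels) in 50mM Tris acetate pH 7.5, 10mM Mg acetate, 0.01% Tween-20, 0.05% BSA; qHTS 6-point titration, ~60 µM downward; luminescence read.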
KinaseGlo FLuc: Counterscreen for Luciferase (Kinase-Glo TM) Inhibition. Kinase-Glo luciferase, ATP luminescence, 8 min. actives 0.28% (n = 200,000). Potency, µM (highest dose often 38.3 µM), for the others: at the top dose activity change, negative = inhibition, usual class: inhibitors. AID 1379, 2008; note: % is set by controls: 0 for no effect and ±100 for the full control effect; nearly all actives have a fitted effect of over 60% in size
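Compounds were added to a substrate mix at pH 7.2 (50 mM imidazole, 10 uM ATP, within the enzyme's linear range), followed by Kinase-Glo detection reagent; luminescence was measured after 8 minutes at ambient temperature.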
SMN2 splice up: qHTS Assay for Enhancers of SMN2 Splice Variant Expression; HEK293 SMN2-luciferase splicing reporter, luminescence, 30-36 h; Potency, µM (top dose mostly 46.1 µM), inactives show top-dose activity change, positive = activation, actives largely listed as activators; actives 2.8% (n = 210,000); AID 1458, 2008; note: % of control where 0% means no effect; nearly all actives have a fitted effect of over 55% in size
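HEK293 cells carry an SMN2 […]–luciferase reporter in which exon 7 inclusion puts luciferase in frame. Cells were plated 10-12 h before compound addition, then incubated 30-36 h at 37C. ONE-Glo luminescence was read; sodium butyrate at 4.5 mM final served as control.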
NPC1 promoter act: qHTS Assay for NPC1 Promoter Activators; Huh7 NPC1 promoter luciferase reporter, 24 h; Potency, µM (titrated, usually from 9.22 µM), without a hit: at the highest dose activation, usual class: activators; actives 2.4% (n = 320,000); AID 485313, 2010; note: % of control where 0% means no effect; nearly all actives have a fitted effect of over 60% in size
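Quantitative HTS used a cell-based reporter: Huh7 cells stably bearing the NPC1 promoter upstream of luciferase were treated with compounds for 24 h, and promoter activation was read as luminescence.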
Rab9 promoter act: qHTS Assay for Rab9 Promoter Activators | Huh7 Rab9 promoter-luciferase reporter, luminescence, 24 h | Potency, µM (highest dose often 9.22 µM), inactives show at the top dose activation, negative = inhibition, hits mostly activators | actives 2.8% (n = 320,000) | AID 485297, 2010; note: % of control where 0% means no effect; nearly all actives have a fitted effect of over 60% in size
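Luminescence read-out: Huh7 cells stably expressing Rab9-luciferase, treated 24 h with compound at 37 °C, then lysed with luciferase reagent for 10 min at ambient before reading.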
ELG1 genotox: qHTS screen for small molecules that induce genotoxicity in human embryonic kidney (HEK293T) cells expressing luciferase-tagged ELG1; actives 1.3% (n = 330,000); Potency, µM (doses to about 46 µM), without a hit: top-dose activity change, positive = activation, usual class: activators; HEK293T ELG1-luciferase reporter, luminescence, 16 h; AID 504466, 2011; note: % of control where 0% means no effect; nearly all actives have a fitted effect of over 60% in size
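Genotoxicity was scored as increased ELG1-luciferase reporter signal, measured by ONE-Glo luminescence (30 min, room temperature). Compound or vehicle exposure of the HEK293T reporter cells lasted 16 hr at 37°C.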
* marks the source's active call; other numbers are inactive results; [ ] = remark or other dose. Calls come from the whole dose curve; as a rule, active = well fitted curve in the direction sought with a large enough effect; inconclusive = small, poorly fitted or top-dose-only effect, or another doubt; inactive = no such curve, though single readings can be large; an effect the other way counts as inactive or inconclusive. Potency is the fitted concentration of half-maximal effect.

How did COc1cc(CNCc2ccccn2)ccc1OCc1ccc(Cl)cc1Cl do in these assays?
FLuc modulator: -9%; KinaseGlo FLuc: -6%; SMN2 splice up: -15%; NPC1 promoter act: 2%; Rab9 promoter act: 8%; ELG1 genotox: -2%

How did Oc1cc2c(cc1O)[C@@H]1c3ccc(O)c(O)c3OC[C@]1(O)C2 do in these assays?
KinaseGlo FLuc: -3%; SMN2 splice up: 0%

Results for CN(C)c1ccc(N=Nc2ccccc2C(=O)OCC(=O)Nc2ccccc2C(F)(F)F)cc1 ?
FLuc modulator: 9.5µM*; KinaseGlo FLuc: -5%; SMN2 splice up: 26%; NPC1 promoter act: -1%; Rab9 promoter act: 24%; ELG1 genotox: 7%

How did COc1ccc(C(=O)NCCC2=CCCCC2)cc1OC do in these assays?
FLuc modulator: inconclusive; KinaseGlo FLuc: 0%; SMN2 splice up: 15%; NPC1 promoter act: 29%; Rab9 promoter act: inconclusive; ELG1 genotox: inconclusive

What do the screens show for `O=C(O)c1ccc(NC(=O)c2cc3ccccc3o2)cc1`?
FLuc modulator: 2.1µM*; SMN2 splice up: 6.3µM*; NPC1 promoter act: inconclusive; Rab9 promoter act: inconclusive; ELG1 genotox: inconclusive

Results for CCCN(C(=O)Cn1c(=O)oc2cc(Cl)ccc21)c1ccc(C(C)C)cc1 ?
FLuc modulator: -2%; SMN2 splice up: 6%

Results for COc1cccc(CCNC(=O)c2cnc3sc(N4CCCCCC4)nn3c2=O)c1 ?
FLuc modulator: 1%; SMN2 splice up: 15%

How did CCc1nnc(NC(=O)CCC(=O)Nc2ccccc2)s1 do in these assays?
FLuc modulator: -2%; KinaseGlo FLuc: 3%; SMN2 splice up: 17%; NPC1 promoter act: -3%; Rab9 promoter act: -4%; ELG1 genotox: 14%

How did Nc1nc(N)nc(-c2ccc(Cl)cc2)n1 do in these assays?
FLuc modulator: 15µM*; KinaseGlo FLuc: 4%; SMN2 splice up: 25%; NPC1 promoter act: inconclusive; Rab9 promoter act: inconclusive; ELG1 genotox: inconclusive

How did CCOC(=O)N1N=C(c2ccc(OC)cc2)CC1(O)C(F)(F)F (centres undefined) do in these assays?
FLuc modulator: 3.4µM*; KinaseGlo FLuc: -9%; NPC1 promoter act: 1.1µM*; Rab9 promoter act: 0.89µM*; ELG1 genotox: inconclusive

How did C=Cc1ccc(Cn2c(C(=O)O)c(CNC3CCCCC3)c3ccc(OC)cc32)cc1 do in these assays?
FLuc modulator: 0%

What do the screens show for `Nc1ncnc2c1ncn2[C@H]1O[C@@H](CO)[C@@H](O)[C@H]1N`?
KinaseGlo FLuc: -3%[7.66 µM]; SMN2 splice up: -8%[9.22 µM]

How did Nc1nc2nccc(-c3ccc(Cl)cc3)n2n1 do in these assays?
FLuc modulator: 12µM*; KinaseGlo FLuc: -5%; SMN2 splice up: 9%; NPC1 promoter act: inconclusive; Rab9 promoter act: inconclusive; ELG1 genotox: inconclusive

Results for O=C(Nc1nc(-c2ccc3c(c2)OCCO3)cs1)C1CCCC1 ?
FLuc modulator: 7.6µM*; KinaseGlo FLuc: -1%; SMN2 splice up: 11µM*; NPC1 promoter act: inconclusive; Rab9 promoter act: 2.2µM*; ELG1 genotox: inconclusive

Results for CCN(C(=O)c1cc2c(=O)n(CC)c3ccccc3c2s1)c1cccc(C(F)(F)F)c1 ?
FLuc modulator: 4%; SMN2 splice up: 0%

How did O=S(=O)(c1ccc(Cl)cc1)c1nc(-c2cccs2)oc1SCc1ccccc1F do in these assays?
FLuc modulator: 4%; SMN2 splice up: -7%

How did Cc1ccc(NC(=O)NCC2CC2(Cl)Cl)cc1 (centres undefined) do in these assays?
FLuc modulator: 11µM*; NPC1 promoter act: 2.2µM*; Rab9 promoter act: 3.5µM*; ELG1 genotox: inconclusive

Results for Cc1ccc(NC(=O)c2cc3ccccc3o2)cc1S(=O)(=O)N(C)C ?
FLuc modulator: 0.85µM*; KinaseGlo FLuc: -3%; SMN2 splice up: 13µM*; NPC1 promoter act: 3.2µM*; Rab9 promoter act: 2.5µM*; ELG1 genotox: 2.6µM*
